In PubChem BioAssay (NCATS):
“And” between values parts separate entries of the source, which are not always exact repeats. Equal entries are not always repeated. Records with an inconclusive call do not appear. A number with no mark means an inactive call. The source made the active and inactive calls. Calls come from the whole dose curve.
Potency is the fitted concentration of half-maximal effect.

Experiment: Cell Viability - SK-N-SH (AID 435);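 note: compound exposure lasted 40 h at 37 °C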
Conditions: SK-N-SH neuroblastoma cell viability qHTS
From the text: NIH Chemical Genomics Center [NCGC]
NIH Molecular Libraries Screening Centers Network [MLSCN]
National Institutes of Environmental Health Sciences [NIEHS]
National Toxicology Program [NTP]
We have developed a 1536-well cell-based assay for quantitative high throughput screening (qHTS) against a number of cell lines to determine in vitro cytotoxicity of small molecules. This particular assay uses the SK-N-SH cell line which is derived from human neuroblastoma.
NCGC Assay Protocol Summary:
The CellTiter-Glo luminescent cell viability assay (Promega) is a homogeneous method to measure the number of viable cells in culture. The end point readout of this assay is based on quantitation of intracellular ATP, an indicator of metabolic activity, using the luciferase reaction. Luciferase catalyzes the oxidation of beetle Luciferin to oxyluciferin and light in the presence of ATP. The luminescent signal is proportional to amount of ATP present.
Using the CellTiter-Glo luminescent cell viability assay, the amount of cellular ATP was measured in the SK-N-SH cell line with complete culture medium following compound treatment for 40 hours. The assay was performed in opaque white Kalypsys 1536-well plates. In the screen, tamoxifen and doxorubicin were used as positive controls. Library compounds were measured for their ability to cause acute toxicity in the cell line, as reflected by a decrease in intracellular ATP levels, in a concentration-dependent manner. Data were normalized to the controls for basal activity (DMSO only) and 100% inhibition (100 uM tamoxifen). AC50 values were determined from concentration-response data modeled with the standard Hill equation.
qHTS protocol fo CellTiter Glo SK-N-SH cellular assay
[Step] [Parameter] [Value] [Description]
1. Reagent; 5 uL; 1500 SK-N-SH cells/well
2. Time; 5 hr; 37 °C incubation
4. Controls; 23 nL; Tamoxifen 0.34 uM to 100 uM & Doxorubicin 0.02 nM to 100 uM
5. Time; 40 hr; 37 °C incubation
6. Reagent; 5 uL; CellTiter Glo reagent
7. Time; 20 min; Room Temperature
8. Detection; Luminescence; Viewlux plate reader
Keywords: cell viability, cytotoxicity, SK-N-SH cell line, luminescence, NTPHTS, NTPHTS_NCGC, NIEHS, EPA, DSSTox, MLSMR, MLSCN, NIH Roadmap, qHTS, NCGC
For `CCCCC(CC)CN` (stereo not given), the Potency was > 92 µM. With `CN(C)C=O` the Potency was > 92 µM. With `C=CC(=O)OCCOCCOCCOCCOC(=O)C=C` the Potency was 10.9 µM (active) and 23.1 µM (active). For `CCCCCCCCCCCC(=O)O`, the Potency was > 92 µM. For `OCCNCCO`, the Potency was > 92 µM. With `C=CCOC(=O)c1ccccc1C(=O)OCC=C` the Potency was > 92 µM. For `Cc1ccccc1C`, the Potency was > 92 µM. With `C=Cc1ccccc1Cl` the Potency was > 92 µM. In the case of `CC1=C2[C@H](/C=C(\C)C(=O)O)CC[C@@H](C)[C@H]2CC1`, the Potency is reported as > 92 µM. With `O=[N+]([O-])c1cccc(Cl)c1Cl` the Potency was > 92 µM. For `O=NO`, the Potency was > 92 µM. With `C/C=C\c1ccc(OC)cc1` the Potency was > 92 µM. For `Clc1cc(Cl)c(Cl)c(Cl)c1Cl`, the Potency was > 92 µM. In the case of `CCO[Si](CCCN)(OCC)OCC`, the Potency is reported as > 92 µM. For `c1ccc2c(c1)c1cccc3ccc4cccc2c4c31`, the Potency was > 92 µM. For `CCO`, the Potency was > 92 µM. With `CC1(C)CC(N=C=O)CC(C)(CN=C=O)C1` (stereo not given) the Potency was > 92 µM. In the case of `Cc1cccc([N+](=O)[O-])c1C`, the Potency is reported as > 92 µM. With `CC12CCC(CC1=O)C2(C)C` (stereo not given) the Potency was > 92 µM. In the case of `O=C1CCc2ccccc2O1`, the Potency is reported as > 92 µM. For `CCC(C)c1ccccc1O` (stereo not given), the Potency was > 92 µM. For `NC1=NC(S)C2N=CN=C2N1` (stereo not given), the Potency was 0.182 µM (active). With `O=S(=O)(O)c1ccccc1` the Potency was > 92 µM. For `CN(C)CCCCCCN(C)C`, the Potency was > 92 µM. With `O[C@@H]([C@H](O)[C@@H](O)CBr)[C@@H](O)CBr` the Potency was > 92 µM. For `COC(=O)c1ccc(C=O)cc1`, the Potency was > 92 µM. With `C1OCOCO1` the Potency was > 92 µM. In the case of `COCC(=O)O`, the Potency is reported as > 92 µM. In the case of `CCCCOCCO`, the Potency is reported as > 92 µM. With `Cc1ccc([N+](=O)[O-])cc1N` the Potency was > 92 µM. For `c1ccc2c(c1)[nH]c1ccccc12`, the Potency was > 92 µM. With `Nc1ccc(Cl)cc1Cl` the Potency was > 92 µM. For `O=C(/C=C/c1ccc(O)c(O)c1)O[C@@H](C(=O)O)[C@@H](OC(=O)/C=C/c1ccc(O)c(O)c1)C(=O)O`, the Potency was > 92 µM. For `COc1cc(/C=C/c2ccccc2)oc(=O)c1`, the Potency was > 92 µM. With `S=C1NC=NC2N=CNC12` (stereo not given) the Potency was 0.237 µM (active). With `Nc1ccc(S(=O)(=O)O)cc1` the Potency was > 92 µM. For `Clc1cc(Cl)c(Cl)cc1Cl`, the Potency was > 92 µM. For `O=C(O)CC(C(=O)O)C(CC(=O)O)C(=O)O` (stereo not given), the Potency was > 92 µM. For `C=C(C)C1CC=C(C)C(O)C1` (stereo not given), the Potency was > 92 µM. With `COC(=O)CCCCC(=O)OC` the Potency was > 92 µM.
